UBC13 polyUb: human UBC13 polyubiquitination inhibition | P61088 | 330,000 tested, 0.47% active | inhibition, % at 20 µM | UBC13 polyubiquitin chain formation, TR-FRET; in the data active means inhibition above about 45%, passing the limit was not always enough; inconclusive means no clear call, values can overlap the other calls
MEKK2mut PB1 HTS: signal of MEK5 binding to mutant human MEKK2 PB1 domain | bead flow cytometry, Alexa488-MEK5 binding to MEKK2 mutant | percent response, % at 10 µM | 290,000 tested, 0.35% active | AID 1530; in the data active means percent response above about 24%, passing the limit was not always enough
MEKK3 PB1 HTS: modulators (inhibitors or enhancers) of MEK5 binding to human MEKK3 PB1 domain; bead-based flow cytometry, Alexa488-MEK5 binding to MEKK3; actives lie on both sides; 0 = blocked by unlabeled MEK5, 100 = vehicle; binding response (% of control), % at 10 µM; 290,000 tested, 1.4% active;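 active means binding response more than 3 SD above or below the average of its plate-row segment, actives on both sides; inconclusive means wells at one plate position flagged as instrument error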;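 further: Alexa488 bead fluorescence after subtracting the streptavidin-only scavenger bead signal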
Target sequence (Q99759 whole entry, looked up, the tested form may be a part): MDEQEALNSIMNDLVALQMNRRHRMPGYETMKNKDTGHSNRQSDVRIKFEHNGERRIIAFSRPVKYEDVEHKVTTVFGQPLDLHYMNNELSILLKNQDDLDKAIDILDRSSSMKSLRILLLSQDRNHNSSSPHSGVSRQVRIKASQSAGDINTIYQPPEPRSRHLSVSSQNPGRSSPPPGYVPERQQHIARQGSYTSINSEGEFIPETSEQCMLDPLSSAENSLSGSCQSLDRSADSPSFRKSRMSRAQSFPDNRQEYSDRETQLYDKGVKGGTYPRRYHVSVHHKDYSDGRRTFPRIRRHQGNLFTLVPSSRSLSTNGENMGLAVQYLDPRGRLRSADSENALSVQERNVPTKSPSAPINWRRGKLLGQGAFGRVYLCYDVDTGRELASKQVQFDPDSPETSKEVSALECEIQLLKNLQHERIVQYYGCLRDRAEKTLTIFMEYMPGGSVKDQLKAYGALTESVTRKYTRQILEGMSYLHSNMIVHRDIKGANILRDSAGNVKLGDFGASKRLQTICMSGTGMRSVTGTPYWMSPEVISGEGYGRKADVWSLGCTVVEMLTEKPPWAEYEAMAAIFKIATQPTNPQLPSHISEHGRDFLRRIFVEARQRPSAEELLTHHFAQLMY
MEKK2 WT-MEK5: raises or lowers MEK5 binding to wildtype human MEKK2 PB1 domain. Q9Y2U5. bead flow cytometry, Alexa488-MEK5 binding to MEKK2 WT; actives lie on both sides. binding response (% of control), % at 10 µM. 290,000 tested, 1.1% active; in the data active means binding response below about 67% or above about 130%; inconclusive means no clear call, values can overlap the other calls; inactive means in between
Casp3 counter: counter-screen for UBC13 inhibitors: human caspase-3 inhibition | inhibition, % at 20 µM | 1,400 tested, 4% active | Recombinant caspase-3, Caspase-Glo 3/7 luminescence, 60 min | shares compounds with UBC13 polyUb;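 active means mean inhibition across replicates above about 26%, limit read from the data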;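 further: plate controls were DMSO with caspase-3 for no effect and DMSO wells lacking enzyme for full effect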
UBC13 confirm: human UBC13 polyubiquitin inhibition, confirmed | shares compounds with UBC13 polyUb | UBC13 polyubiquitination, TR-FRET, biochemical | inhibition, % at 10 µM | 1,400 tested, 68% active | AID 488859; in the data active means inhibition above about 45%; inconclusive means no clear call, values can overlap the other calls
Active calls of the source: *; ? = inconclusive; . = not tested or not shown. Sampled rows, rich in hits. Any-hit rate of the full collection: about 2.3%.

SMILES | UBC13 polyUb | MEKK2mut PB1 HTS | MEKK3 PB1 HTS | MEKK2 WT-MEK5 | Casp3 counter | UBC13 confirm
CCC(=O)NC(=S)NNC(=O)c1ccc(NC(=O)c2ccccc2)cc1 | 71* | -7 | 97 | 100 | 12 | 91*
O=C(NC1CCSC1=O)C1CC(=O)N(c2ccc(F)cc2)C1 (centres undefined) | 2 | 2 | 100 | 97 | . | .
Cc1onc(-c2ccccc2)c1C(=O)Nc1cccc2nsnc12 | 49* | -2 | 100 | 102 | 1 | 45
CC1Sc2ccc(S(=O)(=O)CCC(=O)Nc3ccccn3)cc2NC1=O (centres undefined) | -6 | 4 | 99 | 98 | . | .
COc1ccc(Cn2c(SCC(=O)NCc3ccco3)nc3ccsc3c2=O)cc1 | 66* | 3 | 97 | 99 | -4 | 74*
O=C(NC1(C(F)(F)F)N=C2SCCN2C1=O)c1cccnc1 (centres undefined) | 48* | -1 | 121 | 120 | -3 | -8
NC(=S)N=Nc1c(O)n(CCCl)c2ccc(Cl)cc12 | 68* | -3 | 104 | 97 | -3 | 90*
COc1cc(/C=N\NC(=O)c2sc(N)nc2C)cc(OC)c1OC | 105* | 1 | 105 | 110 | 1 | 111*
COc1cccc2sc3ccc(C#CC4(O)CCCCC4)cc3c(=O)c12 | 53* | -3 | 103 | 89 | 91* | ?
COc1ccc(C(=O)Nn2c(SCC(=O)c3ccc(Cl)cc3)nc3ccccc3c2=O)cc1 | 50* | -8 | 93 | 87 | 0 | 56*
O=C(NCc1ccccc1)C1CCCN(c2ncnc3c2nc2n3CCCCC2)C1 (centres undefined) | 5 | -15 | 93 | 95 | . | .
CC(=O)c1c(C)[nH]c(C(=O)OCC(=O)Nc2sc3c(c2C#N)CCC(C)C3)c1C (centres undefined) | -7 | 2 | 94 | 96 | . | .
COc1cccc(C(=O)N2CCN(Cc3nc(CC4CC4)no3)CC2)c1 | 16 | -20 | 89 | 92 | . | .
CCn1c(=O)cc(SCC(=O)NCCCN2CCN(c3ccc(F)cc3)CC2)c2ccccc21 | 92* | 11 | 105 | 119 | 0 | ?
Cc1cc(C)c(NC(=O)C2CCCN2CCOC(=O)c2cccc([N+](=O)[O-])c2)c(C)c1 (centres undefined) | -10 | 0 | 120 | 100 | . | .
CC(C)N(C(=O)[C@H]1CC(CC(=O)NCCC2=CCCCC2)C(=O)N2CCc3c([nH]c4ccccc34)[C@]12C)C(C)C (some centres undefined) | 1 | . | . | . | . | .
COc1ccc(-c2cc3c(=O)n(CC(=O)NCCCN4CCC(N5CCCCC5)CC4)nc(C)n3n2)cc1 | 71* | 11 | 105 | 141 | -1 | 34
CCCN(CCC)CCNC(=O)c1cc2c(=O)n(CC)c3ccccc3c2s1 | 73* | -9 | 73 | 96 | -3 | 74*
CC(=O)c1ccc(S(=O)(=O)N2CCC3(CC2)CC(=O)c2ccccc2O3)cc1 | -1 | . | . | . | . | .
O=C(/C=C/c1cccnc1)/C=C/c1cccnc1 | . | -10 | 86 | 91 | . | .
CC1CCCC(C)N1CCCNC(=O)C1CCCN(c2ncnc3c2nc2n3CCCCC2)C1 (centres undefined) | 56* | -11 | 94 | 98 | 2 | 88*
CCOC(=O)c1c(C)c2c(n1C)CCC/C2=N\O | 79* | 4 | 105 | 105 | -2 | 94*
CCOC(=O)C1=C(COC(=O)c2ncc(Cl)c(Cl)c2Cl)NC(=O)NC1C (centres undefined) | 76* | . | . | . | -2 | 87*
O=C(COc1ccc(Cl)cc1)OCC(=O)N1CCCc2ccccc21 | 63* | 13 | 97 | 105 | -3 | -3
Cc1cc(CN2CCCC(C(=O)Nc3cccc(-n4cccn4)c3)C2)cc(C)c1O (centres undefined) | 8 | -1 | 102 | 112 | . | .
SMILES | UBC13 polyUb | MEKK2mut PB1 HTS | MEKK3 PB1 HTS | MEKK2 WT-MEK5 | Casp3 counter | UBC13 confirm
CCOC(=O)CSc1c(-c2cccs2)[nH]c2ccccc12 | -2 | -1 | 102 | 99 | . | .
COC(=O)c1c(-c2ccc(S(C)(=O)=O)cc2)sc2ccc(OC)cc12 | 54* | . | . | . | 10 | 42
Cc1ccc(C(C(=O)NC(C)(C)C)N(Cc2ccccc2)C(=O)c2snc(C(N)=O)c2N)o1 (centres undefined) | 71* | -4 | 84 | 85 | 5 | 66*
COC(=O)C1=C(C(=O)OC)[C@@H]2N(C)c3ccccc3[C@@]23C[C@@H](C(=O)OC)N=C3N1 | 4 | 2 | 95 | 93 | . | .
CCOc1ccccc1NC(=O)CN1CCC(C(=O)c2ccc(F)cc2)CC1 | 73* | 7 | 107 | 106 | 0 | 78*
O=C(Nc1cccc(S(=O)(=O)N2CCCCC2)c1)C1CC1 | -1 | . | . | . | . | .
Cc1cccc(N(Cc2ccccc2)C(=O)C2CCN(C(=O)c3ccccc3C)CC2)c1 | 13 | . | . | . | . | .
CCN(CC)CCCNc1ccc(-c2nnc(-c3ccc(OCC(C)C)cc3)o2)cn1 | 47* | 36* | 106 | 165* | 4 | 78*
O=C(CCC(=O)Nc1ccc(Br)cc1)N/N=C/c1ccccc1F | 8 | 6 | 101 | 100 | . | .
O=C(CCCCCN1C(=O)c2ccccc2C1=O)NCCc1nc2ccccc2[nH]1 | 56* | -2 | 103 | 102 | 0 | 53*
COc1ccc(C(=O)Nc2ccc(N3CCCCCC3)cc2)cc1S(=O)(=O)N1CCOCC1 | 15 | . | . | . | . | .
CN1CCCC(CC2c3ccccc3Sc3ccccc32)C1 (centres undefined) | 46* | . | . | . | 0 | 27
O=C(CCNC(=O)c1ccccc1Cl)Nc1nc2ccccc2s1 | 80* | -11 | 101 | 86 | 2 | 101*

Screening data as filed in PubChem.
